Unmarked numbers belong to inactive results. Inconclusive results are not listed. Entries that show only a call come without a potency. Active and inactive are the calls of the source. Unless noted, calls follow the shape of the dose curve; as a rule, active = well fitted curve in the direction sought with a large enough effect in the repeat runs; inconclusive = weak or mixed curves; inactive = no such curve, though single readings can be large; an effect the other way counts as inactive or inconclusive.
Columns and labels:
[1] = qHTS assay to identify small molecule agonists of the TGF-beta/Smad signaling pathway - cell viability counter screen (AID 1346829); also: top concentration of the series differs between compounds; nearly all actives have a fitted effect of over 45% in size
Summary of the method: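 HEK 293T SBE-bla line, 5 hr compound exposure at 37 C, multiplexed CellTiter-Glo viability read by luminescence.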

[2] = qHTS assay to identify small molecule agonists of the TGF-beta/Smad signaling pathway (AID 1346859; active = well fitted activation curve with a large enough effect in the signal ratio in the repeat runs, not every such curve was filed as active; the % refers to the signal ratio; also: series mostly up to about 77 µM)
Summary of the method: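 Smad-responsive beta-lactamase reporter cells (HEK 293T) received compounds from DMSO stocks after overnight attachment, were incubated 5 hr, then treated 2 hr with FRET substrate before dual-emission fluorescence measurement (405 nm excitation).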

[3] = Human pregnane X receptor (PXR) small molecule agonists, qHTS cell viability counter screen (AID 1346977); also: nearly all actives have a fitted effect of over 50% in size
Summary of the method: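 Measures live-cell protease fluorescence (CellTiter-Fluor) in PXR-Luc HepG2 cells treated 24hr with compounds at 37C. Cells had 5hr to attach before pin transfer of DMSO solutions.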

[4] = Caspase-3/7 induction in HepG2 cells by small molecules, qHTS assay (AID 1346978); also: nearly all actives have a fitted effect of over 15% in size
Summary of the method: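 Wild-type HepG2 cells (2,000/well) were settled 5 h at 37 C, 5% CO2, then exposed to compounds in DMSO for 17 h. Caspase-3/7 activity was read by luminescence 30 min after adding Caspase-Glo 3/7 reagent at room temperature.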

[5] = Caspase-3/7 induction in CHO-K1 cells by small molecules, qHTS cell viability counter screen (AID 1346979); also: nearly all actives have a fitted effect of over 35% in size
Summary of the method: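 In the same wells as the caspase read, viability of compound-treated wild-type CHO-K1 cells was assessed using CellTiter-Fluor, added after 16hr at 37C and measured by fluorescence following 1hr further incubation.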

[6] = Caspase-3/7 induction in CHO-K1 cells by small molecules, qHTS assay (AID 1346980); also: nearly all actives have a fitted effect of over 15% in size
Summary of the method: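 Wild-type cells were seeded at 1,500 per well and settled 5 hr at 37 C, 5% CO2, then exposed to DMSO-dissolved compounds for 17 hr. Caspase-Glo 3/7 reagent was added, and luminescence was read after 30min at room temperature.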

[7] = Caspase-3/7 induction in HepG2 cells by small molecules, qHTS cell viability counter screen (AID 1346981); also: series mostly up to about 92 µM; nearly all actives have a fitted effect of over 30% in size
Summary of the method: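 After a 5-hr attachment period at 37 C and 5% CO2, wild-type HepG2 cells received compounds in DMSO. Sixteen hours later CellTiter-Fluor was dispensed and the fluorescent signal quantified after a further hour.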

[8] = molecular target: Nuclear receptor subfamily 1 group I member 2 (Homo sapiens) (UniProt O75469); test: Human pregnane X receptor (PXR) small molecule agonists, qHTS assay (AID 1346982); also: nearly all actives have a fitted effect of over 35% in size
Summary of the method: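 Tox21 qHTS; PXR-Luc HepG2; compounds pinned from DMSO; 24 hr, 37 C; ONE-Glo luciferase detection, 30 min room temperature.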

[9] = molecular target: Cytochrome P450 2D6 (Homo sapiens) (UniProt P10635); test: Cytochrome P450 Family 2 Subfamily D Member 6 (CYP2D6) small molecule antagonists: luciferase reporter qHTS assay (AID 1671196); also: nearly all actives have a fitted effect of over 50% in size; also: potency is read from the fitted curve at half-maximal effect
Summary of the method: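 Room-temperature luminescent CYP2D6 activity assay: compound preincubated 10 min with enzyme–substrate mix, NADPH-initiated reaction 1 h, detection reagent 20 min before reading.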

[10] = molecular target: Cytochrome P450 2C19 (Homo sapiens) (UniProt P33261); test: Cytochrome P450 Family 2 Subfamily C Member 19 (CYP2C19) small molecule antagonists: luciferase reporter qHTS assay (AID 1671197); also: series mostly up to about 120 µM; nearly all actives have a fitted effect of over 65% in size
Summary of the method: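 First, compounds are pinned into enzyme-substrate mix and held 10 min at room temperature. Second, NADPH regeneration solution is added and plates incubate 1 h at 37C. Third, detection reagent is added and luminescence read after 20 min.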

[11] = molecular target: Cytochrome P450 2C9 (Homo sapiens) (UniProt P11712); test: Cytochrome P450 Family 2 Subfamily C Member 9 (CYP2C9) small molecule antagonists: luciferase reporter qHTS assay (AID 1671198); also: series mostly up to about 120 µM; nearly all actives have a fitted effect of over 50% in size
Summary of the method: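 CYP2C9 activity was measured with a P450-Glo proluciferin substrate. Enzyme–substrate mix was held with compound for 10 min at room temperature, then NADPH regeneration solution was added for 1 h at 37C. Luciferin product was read as luminescence.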

[12] = molecular target: Cytochrome P450 1A2 (Homo sapiens) (UniProt P05177); test: Cytochrome P450 Family 1 Subfamily A Member 2 (CYP1A2) small molecule antagonists: luciferase reporter qHTS assay (AID 1671199); also: series mostly up to about 120 µM; nearly all actives have a fitted effect of over 50% in size
Summary of the method: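 Room-temperature CYP1A2 reaction with proluciferin substrate: compounds added from DMSO, 10 min preincubation, NADPH regeneration for 1 h. Luciferin detection reagent then added; luminescence recorded as RLU.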

[13] = molecular target: Voltage-gated inwardly rectifying potassium channel KCNH2 (Homo sapiens) (UniProt Q12809); test: Human Ether-a-go-go-Related Gene (hERG) channel small molecule antagonists: fluorescence cell-based qHTS assay (AID 1671200)
Summary of the method: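 Quantitative HTS in hERG-U2OS cells: thallium entry through the channel reports activity, read as continuous 480/540 nm fluorescence over 2 min after stimulus addition.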

[14] = molecular target: Cytochrome P450 3A4 (Homo sapiens) (UniProt P08684); test: Cytochrome P450 Family 3 Subfamily A Member 4 (CYP3A4) small molecule antagonists: luciferase reporter qHTS assay (AID 1671201)
Summary of the method: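 Inhibition of CYP3A4 is measured as loss of light: the enzyme converts a proluciferin substrate to luciferin, detected luminescently. Reaction ran 1 h at room temperature with NADPH regeneration after a 10 min compound preincubation.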

[15] = molecular target: Nuclear receptor subfamily 1 group I member 2 (Rattus norvegicus) (UniProt Q9R1A7); test: Rat pregnane X receptor (rPXR) activation by small molecules, qHTS assay (AID 1346983); conditions: rPXR luciferase reporter cells, One-Glo luminescence, 24 h; max activation: hits give high values; also: nearly all actives have a fitted effect of over 20% in size
Summary of the method: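 Cell-based rPXR luciferase reporter assay, 2,000 cells per well, rested 5hr at 37 C before compound addition in DMSO, then 24 hr at 37 C. One-Glo reagent was added and luminescence read after 30 min at room temperature.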

[16] = molecular target: Nuclear receptor subfamily 1 group I member 2 (Homo sapiens) (UniProt O75469); test: CYP3A4 induction through human pregnane X receptor (PXR) by small molecules, qHTS assay (AID 1346984); also: nearly all actives have a fitted effect of over 40% in size
Summary of the method: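 Cells (DPX-2; HepG2 with PXR element plus CYP3A4-promoter luciferase) settled 5hr, then were treated 24hr at 37C. A 3hr, 3uM-final Luciferin-IPA step preceded luminescence measurement with One-Glo.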

Sequence of Cytochrome P450 3A4 (Homo sapiens) (P08684 whole entry, looked up): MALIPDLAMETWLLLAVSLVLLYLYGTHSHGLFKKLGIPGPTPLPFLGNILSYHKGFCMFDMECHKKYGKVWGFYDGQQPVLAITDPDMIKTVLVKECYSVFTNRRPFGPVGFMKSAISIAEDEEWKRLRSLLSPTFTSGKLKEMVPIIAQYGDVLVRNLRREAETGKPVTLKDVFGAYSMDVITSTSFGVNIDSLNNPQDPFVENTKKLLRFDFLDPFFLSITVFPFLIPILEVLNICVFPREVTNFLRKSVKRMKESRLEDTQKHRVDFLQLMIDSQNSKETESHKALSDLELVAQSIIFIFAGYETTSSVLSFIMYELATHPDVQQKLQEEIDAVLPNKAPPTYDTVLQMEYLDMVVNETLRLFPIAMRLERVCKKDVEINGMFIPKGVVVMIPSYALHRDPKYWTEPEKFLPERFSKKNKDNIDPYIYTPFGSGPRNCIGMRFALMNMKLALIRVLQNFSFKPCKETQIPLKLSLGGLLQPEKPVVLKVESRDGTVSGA
Sequence of Voltage-gated inwardly rectifying potassium channel KCNH2 (Homo sapiens) (Q12809 whole entry, looked up): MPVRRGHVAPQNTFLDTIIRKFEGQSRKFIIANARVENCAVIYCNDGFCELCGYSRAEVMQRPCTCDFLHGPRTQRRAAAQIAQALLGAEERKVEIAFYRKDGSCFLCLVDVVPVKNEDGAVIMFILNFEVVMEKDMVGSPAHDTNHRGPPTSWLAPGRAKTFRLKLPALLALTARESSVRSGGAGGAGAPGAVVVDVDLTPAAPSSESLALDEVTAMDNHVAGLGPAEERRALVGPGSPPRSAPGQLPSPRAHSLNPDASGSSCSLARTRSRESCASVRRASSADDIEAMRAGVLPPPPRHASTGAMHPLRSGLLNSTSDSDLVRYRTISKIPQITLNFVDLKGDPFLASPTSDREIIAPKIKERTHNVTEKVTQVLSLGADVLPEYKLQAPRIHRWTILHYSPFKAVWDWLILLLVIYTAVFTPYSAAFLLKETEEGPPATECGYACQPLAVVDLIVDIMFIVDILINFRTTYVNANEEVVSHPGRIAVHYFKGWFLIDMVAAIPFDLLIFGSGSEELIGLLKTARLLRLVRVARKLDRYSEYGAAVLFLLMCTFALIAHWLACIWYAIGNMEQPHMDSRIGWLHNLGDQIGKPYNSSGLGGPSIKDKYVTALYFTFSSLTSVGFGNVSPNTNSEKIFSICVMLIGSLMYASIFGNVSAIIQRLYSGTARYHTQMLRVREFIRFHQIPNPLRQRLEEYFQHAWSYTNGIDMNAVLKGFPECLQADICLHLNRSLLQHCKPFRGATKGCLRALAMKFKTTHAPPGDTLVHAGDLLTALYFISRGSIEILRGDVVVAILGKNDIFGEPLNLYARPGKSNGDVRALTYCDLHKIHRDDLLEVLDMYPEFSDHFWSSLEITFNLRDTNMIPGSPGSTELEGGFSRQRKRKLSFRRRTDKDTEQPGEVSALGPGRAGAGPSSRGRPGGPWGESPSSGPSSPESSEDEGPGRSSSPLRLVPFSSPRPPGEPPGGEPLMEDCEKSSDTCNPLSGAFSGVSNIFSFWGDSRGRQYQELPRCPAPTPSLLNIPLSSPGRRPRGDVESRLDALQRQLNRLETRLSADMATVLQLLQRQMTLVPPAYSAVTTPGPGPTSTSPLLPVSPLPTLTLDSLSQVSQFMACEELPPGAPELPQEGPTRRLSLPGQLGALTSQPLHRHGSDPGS
Sequence of Nuclear receptor subfamily 1 group I member 2 (Homo sapiens) (O75469 whole entry, looked up): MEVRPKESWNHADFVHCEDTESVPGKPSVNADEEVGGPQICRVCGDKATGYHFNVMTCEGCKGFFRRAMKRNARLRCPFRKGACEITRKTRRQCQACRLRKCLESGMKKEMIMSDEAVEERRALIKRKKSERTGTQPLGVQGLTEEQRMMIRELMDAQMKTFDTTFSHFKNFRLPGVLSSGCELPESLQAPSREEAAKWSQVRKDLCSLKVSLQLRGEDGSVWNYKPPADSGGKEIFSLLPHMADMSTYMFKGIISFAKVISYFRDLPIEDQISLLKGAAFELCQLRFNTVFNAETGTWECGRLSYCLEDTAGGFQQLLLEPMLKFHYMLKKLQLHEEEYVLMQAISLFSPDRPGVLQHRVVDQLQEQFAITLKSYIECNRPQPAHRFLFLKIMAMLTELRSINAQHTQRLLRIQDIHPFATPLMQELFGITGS
Sequence of Cytochrome P450 1A2 (Homo sapiens) (P05177 whole entry, looked up): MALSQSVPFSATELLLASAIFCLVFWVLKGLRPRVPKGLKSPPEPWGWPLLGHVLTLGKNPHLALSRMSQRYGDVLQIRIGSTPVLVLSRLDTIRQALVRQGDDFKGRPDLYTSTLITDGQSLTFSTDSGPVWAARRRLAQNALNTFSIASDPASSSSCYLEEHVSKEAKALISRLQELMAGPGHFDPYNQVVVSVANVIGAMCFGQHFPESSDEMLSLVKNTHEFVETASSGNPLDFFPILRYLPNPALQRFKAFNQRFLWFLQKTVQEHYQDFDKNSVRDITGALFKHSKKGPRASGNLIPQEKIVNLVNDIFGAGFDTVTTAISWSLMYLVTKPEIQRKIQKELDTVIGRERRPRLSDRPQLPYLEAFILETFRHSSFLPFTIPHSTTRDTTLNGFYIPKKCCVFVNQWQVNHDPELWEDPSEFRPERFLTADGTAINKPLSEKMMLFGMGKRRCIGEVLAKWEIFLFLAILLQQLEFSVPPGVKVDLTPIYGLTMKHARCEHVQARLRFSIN
Sequence of Nuclear receptor subfamily 1 group I member 2 (Rattus norvegicus) (Q9R1A7 whole entry, looked up): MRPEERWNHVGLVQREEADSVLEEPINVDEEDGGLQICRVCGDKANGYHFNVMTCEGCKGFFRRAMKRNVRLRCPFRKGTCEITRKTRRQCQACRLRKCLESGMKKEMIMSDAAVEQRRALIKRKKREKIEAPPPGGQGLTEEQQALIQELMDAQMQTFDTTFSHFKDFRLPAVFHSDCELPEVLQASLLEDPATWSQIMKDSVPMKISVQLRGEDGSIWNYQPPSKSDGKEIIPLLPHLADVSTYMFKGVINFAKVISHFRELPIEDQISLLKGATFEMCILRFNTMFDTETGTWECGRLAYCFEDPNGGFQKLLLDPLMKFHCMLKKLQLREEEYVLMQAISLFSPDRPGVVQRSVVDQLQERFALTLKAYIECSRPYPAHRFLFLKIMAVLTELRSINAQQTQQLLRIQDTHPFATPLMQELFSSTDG
Sequence of Cytochrome P450 2C9 (Homo sapiens) (P11712 whole entry, looked up): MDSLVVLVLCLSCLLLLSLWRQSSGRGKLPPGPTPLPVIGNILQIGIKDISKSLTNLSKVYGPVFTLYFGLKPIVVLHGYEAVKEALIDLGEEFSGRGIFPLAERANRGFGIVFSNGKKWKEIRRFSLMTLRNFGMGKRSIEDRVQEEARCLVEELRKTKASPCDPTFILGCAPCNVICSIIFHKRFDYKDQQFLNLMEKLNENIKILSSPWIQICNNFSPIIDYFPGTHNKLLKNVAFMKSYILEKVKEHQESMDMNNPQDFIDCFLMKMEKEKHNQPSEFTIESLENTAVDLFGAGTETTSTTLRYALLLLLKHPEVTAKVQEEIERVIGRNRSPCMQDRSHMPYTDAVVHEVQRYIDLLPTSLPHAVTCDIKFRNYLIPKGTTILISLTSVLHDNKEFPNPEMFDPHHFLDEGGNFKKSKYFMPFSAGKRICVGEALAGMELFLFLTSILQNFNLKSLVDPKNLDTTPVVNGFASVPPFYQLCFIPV
Sequence of Cytochrome P450 2D6 (Homo sapiens) (P10635 whole entry, looked up): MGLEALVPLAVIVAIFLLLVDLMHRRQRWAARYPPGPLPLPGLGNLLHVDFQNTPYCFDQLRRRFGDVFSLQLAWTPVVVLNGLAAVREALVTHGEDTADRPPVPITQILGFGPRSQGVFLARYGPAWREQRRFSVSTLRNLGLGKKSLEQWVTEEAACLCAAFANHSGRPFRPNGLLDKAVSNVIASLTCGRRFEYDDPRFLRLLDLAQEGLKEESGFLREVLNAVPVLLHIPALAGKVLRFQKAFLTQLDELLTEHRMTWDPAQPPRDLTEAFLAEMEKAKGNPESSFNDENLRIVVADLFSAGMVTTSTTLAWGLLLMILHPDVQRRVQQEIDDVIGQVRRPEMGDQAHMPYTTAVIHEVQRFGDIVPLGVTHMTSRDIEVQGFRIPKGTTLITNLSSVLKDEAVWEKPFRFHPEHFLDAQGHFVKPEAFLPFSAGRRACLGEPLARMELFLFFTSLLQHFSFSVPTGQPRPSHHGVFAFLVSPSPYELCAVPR
Sequence of Cytochrome P450 2C19 (Homo sapiens) (P33261 whole entry, looked up): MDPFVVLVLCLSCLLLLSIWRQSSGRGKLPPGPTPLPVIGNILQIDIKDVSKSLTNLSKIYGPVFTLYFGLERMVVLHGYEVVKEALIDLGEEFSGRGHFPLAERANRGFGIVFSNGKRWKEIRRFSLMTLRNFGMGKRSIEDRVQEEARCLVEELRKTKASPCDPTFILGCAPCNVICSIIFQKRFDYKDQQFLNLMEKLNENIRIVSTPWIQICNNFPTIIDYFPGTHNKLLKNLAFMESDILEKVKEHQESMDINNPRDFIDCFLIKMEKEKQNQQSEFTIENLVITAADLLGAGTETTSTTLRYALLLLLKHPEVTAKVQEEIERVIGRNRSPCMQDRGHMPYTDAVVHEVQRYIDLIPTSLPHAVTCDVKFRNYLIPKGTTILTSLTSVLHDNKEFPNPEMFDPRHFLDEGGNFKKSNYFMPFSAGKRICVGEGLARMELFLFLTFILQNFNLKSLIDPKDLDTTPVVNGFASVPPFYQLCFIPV

Row | SMILES | outcome [1] | outcome [2] | Potency [3] | outcome [4] | Potency [5] | outcome [6] | Potency [7] | Potency [8] | Potency [9] | Potency [10] | Potency [11] | Potency [12] | Potency [13] | Potency [14] | max activation [15] [%] | outcome [16]
1 | O=C(O)C(=O)Nc1cccc(-c2nn[nH]n2)c1 | inactive | inactive | inactive | inactive | inactive | inactive | inactive | inactive | inactive | inactive | inactive | inactive | inactive | inactive |  | 
2 | CC(C)c1ccccc1O | inactive | inactive | inactive | inactive | inactive | inactive | inactive | inactive | inactive | inactive |  |  | inactive | inactive |  | 
3 | CC(=O)OCCCc1ccccc1 | inactive | inactive | inactive | inactive | inactive | inactive | inactive | inactive | inactive |  | inactive | inactive | inactive | inactive |  | 
4 | O=c1[nH]c(=O)c2ccccc2o1 | inactive | inactive | inactive | inactive | inactive | inactive | inactive | inactive |  |  | inactive | inactive | inactive | inactive | -5.11 | inactive
5 | CC(=O)N(CC(O)CO)c1c(I)c(C(=O)NCC(O)CO)c(I)c(C(=O)NCC(O)CO)c1I (centres undefined) | inactive | inactive | inactive | inactive | inactive | inactive | inactive | inactive |  | inactive |  | inactive | inactive | inactive | -0.214 | inactive
6 | O=C(O)c1ccc(OCCN2CCCCC2)cc1 | inactive | inactive | inactive | inactive | inactive | inactive | inactive | inactive | inactive | inactive | inactive |  | inactive | inactive |  | 
7 | COc1cc2c3cc1Oc1cc(ccc1O)C[C@@H]1c4c(cc(OC)c(O)c4Oc4ccc(cc4)C[C@@H]3N(C)CC2)CC[N+]1(C)C | inactive | inactive | inactive | inactive | inactive | inactive | inactive | inactive |  |  | inactive | inactive | inactive | inactive | -3.43 | inactive
8 | OC[C@@H](O)[C@H](O)[C@@H](O)[C@@H](O)CO | inactive | inactive | inactive | inactive | inactive | inactive | inactive | inactive | inactive |  | inactive |  | inactive | inactive |  | 
9 | CCOC(=O)OCC/C(SC(=O)OCC)=C(\C)N(C=O)Cc1cnc(C)nc1N | inactive | inactive | inactive | inactive | inactive | inactive | inactive | inactive | 2.45 µM (active) | inactive | inactive | inactive | inactive |  |  | 
